This is an account of results in PubChem BioAssay (NCI).

About 83,000 compounds went through this panel and 20% of them were active in at least one assay; those are over-represented in the sample as a whole.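 The test compound was applied at a single concentration to cells in 96-well plates for 48 hours, and percent growth was recorded.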 Unmarked numbers belong to inactive results. Calls of active or inactive are those of the source. The calls were made as follows: active = growth percent below 10; inactive = the rest.

The assay relates to DU-145 prostate. The assay can be described thus: NCI-60 one-dose screen, 48 h (100 = growth as untreated, 0 = no growth, -100 = all killed). The following applies: 10 µM.
Regarding `O=C(Nc1ccc(I)cc1F)c1cc(-c2ccc(F)cc2F)ccc1O`, the growth is 21.5%.

On to `CN1CCN(c2ccc(C(=O)/C=C/c3ccc(C#N)cc3)cc2)CC1`, for which the growth is 82.1%.

As for `Cc1ccc([N+](=O)[O-])c(C(=O)Nc2ccc(-c3ccc4c(c3)NC(=O)/C4=C\c3ccc[nH]3)cc2)c1`, the growth was 10.5%.

Take `CN1CCO/C1=C(/NC(=O)c1ccc(Cl)cc1)[P+](c1ccccc1)(c1ccccc1)c1ccccc1`: the growth is 95.2%.

For `CNCc1cccc2c1OCCCCCC[C@@](C)(O)CC1(CC1)S(=O)(=O)c1ccc(cc1)-c1cnc(N)c(n1)C(=O)N2`, the growth was -84.5% (active).

On to `Cc1cccc(NC(=O)CSc2nc3ccc(F)cc3c(=O)n2-c2ccc(Cl)cc2)c1C`, for which the growth is 69.6%.

`CC(=O)OC[C@@]1(C)C2CC[C@]3(C)C(CC=C4C5CC(C)(C)CC[C@]5(C(=O)Nc5ccccc5)CC[C@]43C)[C@@]2(C)C[C@@H](OC(C)=O)[C@@H]1OC(C)=O` (some centres not stated): the growth is 44.9%.

For the compound `CC1=C2C(=C[C@@](C)(COCOCCCl)[C@@H]2O)C(=O)[C@](C)(O)C12CC2`, the growth is -11.1% (active).

For the compound `CCN1CCN(Cc2ccc(NC(=O)c3cccc(-n4cc(-c5ccc(NC(C)=O)nc5)nn4)c3)cc2C(F)(F)F)CC1`, the growth is 104%.

In the case of `O=C(c1ccc(O)cc1)C1[C@H](c2ccc(Br)cc2)[C@@H](c2ccccc2)NC12C(=O)Nc1ccccc12` (some centres not stated), the growth was 49.1%.

For `Nc1nnc(-c2c[nH]c3ccc(F)cc23)c(-c2c[nH]c3ncccc23)n1`, the growth was 82%.

`O=C(c1ccc(Cl)cc1)C1[C@H](c2ccccc2Br)[C@@H](c2ccccc2)NC12C(=O)Nc1ccc(Cl)cc12` (some centres not stated): the growth is 29.1%.

Consider `Cc1ccc(NCC(=O)Nn2c(COc3ccccc3)nc3ccccc3c2=O)cc1`, for which the growth is 85.9%.

Take `NS(=O)(=O)c1ccc(N=Nc2c(O)n(CC(=O)Nc3ccccc3Br)c3ccccc23)cc1`: the growth is 34.7%.

With `CN(C(=O)c1ccc(C(F)(F)F)cc1C(F)(F)F)c1sc2c(c1C#N)CCC(=O)C2`, the growth is 103%.

As to `CC(C)(C)Nc1nc2cc(Cl)c(Cl)cc2nc1S(C)(=O)=O`, the growth is 57.2%.

On to `Cc1ccc(/C(N)=N/c2sc(-c3ccccc3)nc2-c2ccccc2)cc1`, for which the growth is 89%.

On to `O=c1cc(-c2ccccc2)oc2cc(OCCCNCc3ccccc3)cc(O)c12`, for which the growth was 13.2%.

As for `CCOC(=O)C1NN(c2ccc(S(N)(=O)=O)cc2)c2nc3nc(-c4cccs4)cc(-c4cccs4)c3c(=O)n21` (configuration not stated), the growth was 91.6%.

In the case of `N#Cc1c(NC(=O)c2ccc(C(F)(F)F)cc2)sc2c1CCC(O)=C2`, the growth is 38.5%.

Turning to `COc1ccc2[nH]cc(/C=N/Nc3ccc(Br)cn3)c2c1`, the growth was 40.7%.

With `Cc1cc(C(F)(F)F)ccc1C(=O)Nc1sc2c(c1C#N)CCC(=O)C2`, the growth was 20.3%.

Take `Cc1ccc(F)cc1N/C=c1\s/c(=C(\C#N)C(=O)Nc2ccccc2)n(-c2ccccc2)c1=O`: the growth is 54.5%.

As to `CCCn1c(=O)c2[nH]c(-c3ccc(OCc4nc5ccc(C)cc5[nH]4)cc3)nc2n(CCC)c1=O`, the growth was 61.8%.

Turning to `O=C(O)CCCCCCCCCCN1C(=O)/C(=C/c2cnc(-c3ccccc3)s2)SC1=S`, the growth is 80.4%.

In the case of `O=C1NC(=NC2CCCCCC2)N/C1=C\c1ccc2ncoc2c1`, the growth was 31.1%.

On to `COc1ccc2[nH]c(=O)c(CSc3cccc(N)c3)cc2c1`, for which the growth was 59.4%.

Consider `O=C(c1ccc(Cl)cc1)C1[C@H](c2ccc(Br)cc2)[C@@H](c2ccccc2)NC12C(=O)Nc1ccc(Cl)cc12` (some centres not stated), for which the growth is -27.9% (active).

Regarding `C=CC(=O)Nc1ccc(C(=O)/C=C/c2ccc(N(C)CCF)cc2)c(O)c1`, the growth was -51.2% (active).

On to `COc1cccc(/C=C2\N=C(C)N(CCc3ccc(S(N)(=O)=O)cc3)C2=O)c1`, for which the growth is 112%.

For the compound `N#Cc1c(NC(=O)c2ccc(C(F)(F)F)cc2)sc2c1CCC(=O)C2`, the growth is 23.1%.

Consider `COc1cc2oc(-c3cccc(C(=O)Nc4ccc(Cl)cc4)c3)cc(=O)c2c(OCCNC(=O)CNC(=O)OC(C)(C)C)c1OC`, for which the growth is 77.5%.

`Cc1ccc(C(=O)NNC(=O)CSc2nc3ccccc3c(=O)[nH]2)cc1`: the growth is 105%.

For `Brc1ccc(/C=N/Nc2ncnc3sc4c(c23)CCN(Cc2ccccc2)C4)cc1`, the growth is 47.2%.

On to `Cc1cc2nc3c4ccccc4n(CCO)c3nc2cc1C`, for which the growth is 58%.

Take `O=C1NC(=NC23CC4CC(CC(C4)C2)C3)N/C1=C\c1ccc2ncccc2n1`: the growth was 2.14% (active).

Regarding `CN1CCN(Cc2ccc(C(=O)Nc3cccc(Nc4ccc5cc(O)ccc5n4)c3)cc2C(F)(F)F)CC1`, the growth is -16.1% (active).
